# Screens (PubChem BioAssay)
# Most compounds without a hit are left out; they make up all but 21% or so of the library.
# RORgamma inh = qHTS for inhibitors of ROR gamma transcriptional activity; Nuclear receptor ROR-gamma (Mus musculus), P51450; Drosophila S2 Gal4-RORgamma UAS-luciferase reporter, 20 h; Potency, µM (series often up to 53.6 µM), actives largely listed as inhibitors; AID 2551, 2010; 310,000 tested, 5.4% active; note: nearly all actives have a fitted effect of over 60% in size
# Target sequence (P51450 whole entry, looked up, the tested form may be a part): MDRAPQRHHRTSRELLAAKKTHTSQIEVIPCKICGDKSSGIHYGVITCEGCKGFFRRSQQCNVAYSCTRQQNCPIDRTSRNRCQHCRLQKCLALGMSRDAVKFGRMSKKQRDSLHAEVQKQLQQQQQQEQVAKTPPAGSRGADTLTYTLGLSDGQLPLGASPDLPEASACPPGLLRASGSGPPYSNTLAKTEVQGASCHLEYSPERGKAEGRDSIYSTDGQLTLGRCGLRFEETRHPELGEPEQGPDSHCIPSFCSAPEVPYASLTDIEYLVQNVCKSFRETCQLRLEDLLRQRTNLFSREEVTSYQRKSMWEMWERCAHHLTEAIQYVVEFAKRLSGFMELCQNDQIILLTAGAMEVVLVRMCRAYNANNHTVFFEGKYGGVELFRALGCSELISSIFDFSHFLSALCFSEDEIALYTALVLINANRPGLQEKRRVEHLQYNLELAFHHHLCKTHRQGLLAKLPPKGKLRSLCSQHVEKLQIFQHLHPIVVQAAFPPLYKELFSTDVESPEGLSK
#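 Drosophila Schneider cells stably carrying a metallothionein-driven Gal4 DBD–ROR gamma fusion and a UAS-Photinus luciferase reporter were exposed to compound for 1 hr, then induced with copper sulfate (700 uM final) for 20 hr at ambient temperature before luminescence reading.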
# DT40 TDP1 no CPT = qHTS for Inhibitors of human tyrosyl-DNA phosphodiesterase 1 (TDP1): qHTS in cells in absence of CPT. Potency, µM (top dose mostly 46.2 µM), actives largely listed as inhibitors. 420,000 tested, 15% active. DT40 Tdp1-/- hTDP1 cells, no CPT, ATP luminescence, 48 h. AID 686978, 2013; note: nearly all actives have a fitted effect of over 55% in size
#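 Stably hTDP1-transfected Tdp1-null chicken DT40 cells were treated with library compounds minus camptothecin and grown for at least 48 hr at 37 °C, after which cellular ATP was quantified by luminescence.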
# DT40 TDP1 CPT = qHTS for Inhibitors of human tyrosyl-DNA phosphodiesterase 1 (TDP1): qHTS in cells in presence of CPT. Potency, µM (top dose mostly 46.2 µM), actives largely listed as inhibitors. AID 686979, 2013. chicken DT40 Tdp1-/-;hTDP1 cells + 20 nM CPT, ATP luminescence, 48 h. 420,000 tested, 12% active; note: nearly all actives have a fitted effect of over 55% in size
#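 Chicken DT40 Tdp1-/- cells stably complemented with human TDP1 were seeded at 400 cells/well in medium containing 20 nM camptothecin, exposed to pin-transferred compounds, and grown at 37 °C for at least 48 hr. Viability was read as ATP luminescence.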
# IL1B secr inh = qHTS for Inhibitors of Inflammasome Signaling: IL-1-beta AlphaLISA Primary Screen; THP-1 LPS/ATP IL-1B secretion, AlphaLISA, 16 h; hits give low values; activity change, % at 57.5 µM; 360,000 tested, 4.7% active; in the data active = activity change below about -50%; inconclusive = mostly about -30% to -49%
#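 Secreted IL-1B measured by AlphaLISA bead assay after 16 h compound exposure of THP-1 cells; compounds (final up to 57.5 uM) added 1 h before LPS (250 ng/mL) and ATP (1.25 mM) stimulation; lower signal means less secretion.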
# Gal4-VP16 FLuc = VP16 counterscreen qHTS for inhibitors of ROR gamma transcriptional activity | 310,000 tested, 3.5% active | Potency, µM (doses to about 53.6 µM), hits mostly inhibitors | AID 2546, 2010 | Drosophila S2 Gal4-VP16 UAS-luciferase, luminescence, 20 h;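 note: Gal4-VP16 expression switched on by copper sulfate through the metallothionein promoter; nearly all actives have a fitted effect of over 50% in size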
# ELG1 DNA repair = qHTS screen for small molecules that inhibit ELG1-dependent DNA repair in human embryonic kidney (HEK293T) cells expressing luciferase-tagged ELG1. Potency, µM (top dose mostly 46.1 µM), actives largely listed as inhibitors. AID 504467, 2011. HEK293T ELG1-luciferase reporter, luminescence, 16 h; DNA damage induced by 5-fluorouridine. 330,000 tested, 2.3% active; note: nearly all actives have a fitted effect of over 55% in size
#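 5-Fluorouridine DNA damage + compound/DMSO, 2,000 cells/well, 16 h, 37 °C/5% CO2. ONE-Glo, 30 min RT, luminescence. Readout = decrease in reporter signal.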
# Numbers stand for hits; 0 = inactive; ? = inconclusive; - = no result given; [ ] = dose if it differs, or a comment. Unless noted, calls come from the whole dose curve; as a rule, active = well fitted curve in the direction sought with a large enough effect; inconclusive = small, poorly fitted or top-dose-only effect, or another doubt; inactive = no such curve, though single readings can be large; an effect the other way counts as inactive or inconclusive.
SMILES,RORgamma inh,DT40 TDP1 no CPT,DT40 TDP1 CPT,IL1B secr inh,Gal4-VP16 FLuc,ELG1 DNA repair
CC=C(Cl)Cl,0,-,-,-,0,-
CC(=O)Nc1ccc(NC(=O)C2Cc3c(-c4ccc(Cl)cc4)ccnc3O2)cc1 (stereo not drawn),-,0,0,0,-,-
COc1cccc(/C=N/NC(=O)C(=O)Nc2ccccc2OC(F)(F)C(F)F)c1O,1µM,3.26µM,3.26µM,0,1.41µM,?
CC(=O)Oc1cc2c(cc1Cl)C1(CC(c3ccccc3Cl)O2)CC(C)(C)NC(=S)N1 (stereo not drawn),10µM,2.6µM,3.3µM,0,?,?
CCOC(=O)c1sc(NC(=O)CCc2ccccc2)nc1C,0,1.2µM,1.8µM,0,0,0
CC1Cc2ccccc2N1C(=O)CO/N=C/c1ccccc1OC(F)F (stereo not drawn),0,21µM,?,0,0,0
Cc1cnc(C(=O)NC(Cc2ccccc2)c2ccccc2)cn1 (stereo not drawn),0,0,0,0,0,0
COc1cc(NC(=O)Cn2ncc3c([nH]c4ccc(C)cc43)c2=O)cc(OC)c1OC,-,0,0,-,-,-
COc1ccc(Cl)cc1C(=O)NNC(=O)CNC(=O)c1ccc(C)s1,-,0,0,0,-,0
COc1ccc(CN2CCN(Cc3ccc(C(F)(F)F)cc3)CC2)cc1,0,23.1µM,?,?,0,?
O=C(Nc1cccc(F)c1)N1CCC2(CC1)CCN(C(=O)c1cc(C(F)(F)F)cc(C(F)(F)F)c1)CC2,0,?,0,-,0,-
Cc1ccc(C2(c3ccccc3)NC(=O)N(CC(=O)NC3(C#N)CCCC3)C2=O)cc1C (stereo not drawn),-,0,0,0,-,0
Cc1nc(C(C)NC(=O)c2cc(COc3ccc(F)c(F)c3)on2)cs1 (stereo not drawn),0,?,?,0,0,0
O=c1[nH]cc(F)c(=O)n1C1OC(CO)C(O)C1O (stereo not drawn),-,?,0,0,-,-
CCOC(=O)C(C#N)=CN1CCNc2ccccc21,-,0,0,0,-,-
COc1ccc(CC(=O)NCc2ccc3c(c2)CCN3C(C)=O)cc1,-,0,0,-,-,-
COc1cccc(/C=N/NC(=S)NC2CC3CC2C2C=CCC32)c1O (stereo not drawn),8.91µM,29.1µM,?,-,?,?
CCC(C)n1c(SCC(=O)Nc2ccccc2C(=O)OC)nc2ccsc2c1=O (stereo not drawn),-,18.4µM,16.4µM,-,-,-
Cc1ccc(CNC(=O)c2cnc3c(-c4ccc(F)cc4)c(C)nn3c2C)o1,-,0,0,-,-,-
CN1CCCC2(CCN(C(=O)c3cccc(F)c3)CC2)C1,0,0,0,-,0,-
CCOc1ccccc1C1c2[nH]c3ccccc3c2C[C@H]2C(=O)N(C3CCN(Cc4ccccc4)CC3)CC(=O)N12 (stereo partly drawn),0,16µM,5.8µM,?,0,?
COc1ccc(-c2nc3ccccc3n3c(-c4ccccc4)c4c(=O)n(C)c(=O)n(C)c4c23)cc1,-,0,0,-,-,-
CCCCc1nc2ccccc2n2c(-c3ccc(C)cc3)c3c(=O)n(C)c(=O)n(C)c3c12,-,12µM,?,-,-,-
COc1cccc(NC(=O)CCc2nnc3n(Cc4ccccc4Cl)c(=O)c4ccccc4n23)c1,-,?,16.4µM,-,-,-
CCc1nc(NC(C)(C)C)c2cnn(-c3ccccc3)c2n1,0,18µM,?,0,0,?
SMILES,RORgamma inh,DT40 TDP1 no CPT,DT40 TDP1 CPT,IL1B secr inh,Gal4-VP16 FLuc,ELG1 DNA repair
CCOc1ccc2nc(N3C(=O)CNC3=S)sc2c1,1µM,6.5µM,16µM,-97,2.8µM,?
Cc1ccc(C(=O)c2cc([N+](=O)[O-])ccc2N2CCOCC2)cc1C,0[10 µM],0.731µM,1.46µM,0,0,?
Cc1nn(-c2ccccc2)c(N)c1N=Nc1ccc(Cl)cc1,?,?,?,-76,0,?
Cc1nc(N2CCOCC2)c2c(C(=O)N(C)Cc3ccccc3)c(C)oc2n1,-,0,0,-,-,-
COc1cccc(-c2cnc(C(O)c3ccc(C)c(F)c3)[nH]2)c1 (stereo not drawn),-,0,0,0,-,-
COc1c(C)cc(C(O)c2ncc(-c3ccccc3)[nH]2)cc1C (stereo not drawn),-,?,?,-60,-,-
Brc1ccc(-c2ccccc2)cc1,0,0,0,0,0,0
COc1ccc(/C=N/Nc2ccccn2)cc1OC,?,16µM,?,0,?,?
COc1ccc(C(C)(C)C)cc1NC(=O)C1CC=CCC1C(=O)O (stereo not drawn),0,15µM,?,0,0,0
Nc1ccc2c(c1Cl)C(=O)c1ccc(N)c(Cl)c1C2=O,0,?,0,0,0,?
COc1ccc(OC(C)C(=O)NC(C)c2ccccc2)cc1 (stereo not drawn),0,0,0,0,0,0
O=C1NC[C@H](c2ccccc2)OC(=O)[C@H](Cc2ccc(F)cc2)CC/C=C/C[C@@H]1CC(=O)N(CCO)Cc1ccccc1,-,10.3µM,9.2µM,0,-,11.6µM
Clc1ccc(-c2csc(Nc3cccnc3)n2)cc1,0,0,0,-80,0,0
O=C(Nc1cccc2ccccc12)c1ccco1,-,0,0,0,-,-
COc1ccc(OC)c(NC(=O)c2c(NC(=O)c3ccco3)sc3c2CCC3)c1,0,-,-,-,0,0
COc1cc(OC)c(NC(=O)C2CCN(S(=O)(=O)c3ccc4c(c3)oc(=O)n4C)CC2)cc1Cl,-,0,0,-,-,-
O=C(O)/C=C/c1ccc(S(=O)(=O)Nc2ccc(OCc3ccccc3)cc2)cc1,0,?,0,0,0,0
Cc1ccc(CCNc2ncnc3onc(-c4ccc(Cl)cc4)c23)cc1,-,26µM,?,-,-,-
O=C(c1ccco1)N1CCN(c2ncnc3c(-c4ccccc4)nsc23)CC1,?,21µM,18µM,0,0,?
COc1cc(OC)c(/C=C/c2cc[n+](C)c3ccccc23)c(OC)c1,-,0.447µM,0.501µM,-,-,-
COc1cc(/C=N/NC(=O)c2ccoc2C)cc(OC)c1O,0,0,0,0,0,0
Cc1ccc(-n2nnnc2SCC(=O)NCC2(N3CCCCC3)CCCCC2)c(C)c1,-,0,0,-57,-,0
CC(=O)c1ccc(NC(=O)C2CCN(S(=O)(=O)c3ccc4c(c3)CCCN4C(=O)C3CCC3)CC2)cc1,-,?,12µM,-,-,-
O=C1CSC(=S)N1c1cccnc1,0,?,?,0,0,0
